TIM10 inh = TIM10 yeast growth inhibition. S. cerevisiae TIM10 strain growth, BacTiter-Glo luminescence, 24 h. inhibition, % at 10 µM. hit rate 1.4% among 330,000;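 active = inhibition of 40% or more at the single tested concentration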;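 note: wild-type TIM10 isogenic control strain grown at permissive 25 °C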
SKKanGAS inh = blocks kanamycin growth of S. pyogenes SKKanGAS strain; BacTiter-Glo, 6 h; inhibition, % at 7.5 µM; hit rate 1.3% among 300,000; AID 1662;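 active = mean replicate score, as percent of positive control median, at least 50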;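 note: strain carries kanamycin resistance gene driven by streptokinase promoter and grows in 40 µg/ml kanamycin; loss of luminescence reflects streptokinase promoter inhibition or plain growth inhibition; 0% = median of DMSO wells and 100% = positive control at its reference dose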
NALP3 yeast inh = NALP3 inhibition in yeast. inhibition, % at 10 µM. AID 2825. Yeast reconstituted NLRP3/ASC/caspase-1, beta-gal luminescence, 24 h. hit rate 0.39% among 330,000;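 active = inhibition of 50% or more; inactive = inhibition below 50%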;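 note: plate controls were induced DMSO wells for no effect and uninduced yeast grown without galactose for full effect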
tim23-1 inh = inhibits growth of tim23-1 mutant yeast | S. cerevisiae tim23-1 growth, BacTiter-Glo luminescence, 24 h | inhibition, % at 20 µM | hit rate 1.3% among 330,000 | AID 463212;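 active = growth inhibition of the mutant yeast at or above 50%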;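 note: temperature-sensitive mutant grown at 25 °C; plate controls were DMSO-treated mutant yeast for no effect and medium wells lacking yeast for full effect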
PfHsp90 set2 = reduces growth (ATP signal) of yeast expressing P. falciparum Hsp90. S. cerevisiae expressing PfHsp90, BacTiter-Glo ATP, 48 h; yeast lacking PDR1 and PDR3 efflux regulators. inhibition, % at 9.4 µM. hit rate 0.32% among 310,000. AID 504621;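 active = every replicate shows inhibition above about 80%, whatever the replicate mean, limit read from the data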;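 note: 0% = DMSO neutral controls and 100% = 20 µM radicicol positive controls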
tim10-1 inh = tim10-1 yeast growth inhibition | AID 463190 | hit rate 2.2% among 330,000 | S. cerevisiae tim10-1 ts strain growth, BacTiter-Glo, 24 h | inhibition, % at 20 µM;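 active = inhibition of at least 40%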;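 note: mutant grown at 25 °C; 0% = DMSO wells with yeast and 100% = wells holding no yeast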
tim10-1 confirm = tim10-1 yeast growth inhibition, confirmed | shares compounds with tim10-1 inh | S. cerevisiae tim10-1 ts strain growth, BacTiter-Glo, 24 h | inhibition, % at 20 µM | hit rate 56% among 7,400 | AID 463213;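 active = inhibition of yeast growth at or above a set limit in either of two repeat tests at 20 µM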;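 note: tim10-1 mutant grown at permissive 25 °C to find synthetic lethal compounds; 0% = DMSO yeast wells and 100% = medium wells without yeast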
The depositor's hits bear a star; nt = not tested or not shown. Rows were chosen to be rich in hits. Some 4.5% of all compounds tested hit in one or more screens of this group.

SMILES	TIM10 inh	SKKanGAS inh	NALP3 yeast inh	tim23-1 inh	PfHsp90 set2	tim10-1 inh	tim10-1 confirm
Oc1ccccc1/C=N/n1c(COc2ccccc2)n[nH]c1=S	13	-3	25	42	-6	37	nt
CN1CCN(C(=O)c2c(O)c3cccc4c3n(c2=O)CCC4)CC1	5	-3	3	8	15	4	nt
O=C(N=C1SC2CS(=O)(=O)CC2N1Cc1ccccc1Cl)C1CCCO1 (centres undefined)	5	1	10	6	-5	21	nt
N#Cc1cccnc1N1CCN(C(=O)c2ccc3c(c2)S(=O)(=O)c2ccccc2C3=O)CC1	6	40	12	27	2	26	nt
Cc1ccc(C(=O)c2coc3ccc(O)c(Cl)c23)cc1	3	-4	37	50	nt	2	nt
Cc1ccc(C(c2c(C)[nH][nH]c2=O)c2c(C)[nH][nH]c2=O)cc1	11	-7	27	20	8	42*	30
NC(=O)C1CCN(C2CC(=O)N(c3ccc(F)c(Cl)c3)C2=O)CC1 (centres undefined)	35	4	17	45	104*	53*	50*
O=C(Cn1c(=O)cnc2ccccc21)Nc1cccc(S(=O)(=O)N2CCCCC2)c1	-1	nt	3	12	nt	9	nt
Cc1ccc(S(=O)(=O)N2CCCCC2)cc1C(=O)OC1CCCCC1=O (centres undefined)	14	-4	2	28	nt	41*	28
COc1cccc(C(=O)N2N=C(c3cccc(OC)c3)CC2(O)C(F)(F)F)c1 (centres undefined)	21	-7	6	35	14	40*	-23
Brc1cc(Br)c2ncnc(N3CCCCC3)c2c1	2	11	-15	47	-4	46*	12
COc1cc(/C=C/c2ccc3cccc([N+](=O)[O-])c3n2)ccc1OCC(=O)O	-5	10	4	23	-1	8	nt
Cc1ccc(S(=O)(=O)c2nc(S(C)(=O)=O)sc2N2CCC(O)CC2)cc1	1	5	-10	-8	-58	-4	nt
CCOC(=O)c1cc(C)n(-c2ccc(OC)c(OC)c2)c1C	17	1	-1	15	2	47*	10
O=c1cc(C(F)(F)F)nc(SCc2cccc3ccccc23)[nH]1	-3	13	20	24	-14	40*	4
Nc1nc(SCc2ccc(Cl)cc2Cl)n[nH]1	7	3	17	19	-3	10	nt
Cn1nccc1C(=O)N/N=C/c1c(O)ccc2ccccc12	-44	35	28	23	-12	11	nt
CC(C)CCN(CCC(C)C)C/C(O)=C(\C#N)c1nc(-c2ccccc2)cs1	-1	8	4	18	19	3	nt
Cc1cc(C)c(C(=O)N2CCCC(N3CCN(c4cccc(C(F)(F)F)c4)CC3)C2)o1 (centres undefined)	20	-6	0	24	-12	44*	21
O=C(Nc1ccc(Cl)cc1)c1ccc2c(=O)n3c(nc2c1)CCCCC3	-1	19	28	-14	nt	-6	nt
CCCCNC(=S)Nc1ccc(C(F)(F)F)cc1	21	9	7	47	-13	54*	31*
O=C(/C=C/c1cccc(Oc2ccccc2)c1)N1CCOCC1	5	0	12	5	-2	43*	12
CCOc1ccc(S(=O)(=O)N2CCN(C(=O)Cc3n[nH]c(=O)c4ccccc34)CC2)cc1	14	nt	21	-15	7	2	nt
O=C(Nc1nc2ccc(Cl)cc2s1)c1ccco1	39	-3	20	34	12	40*	30
COc1cc(Cl)c(C)cc1NC(=S)NN	32	7	3	44	-10	41*	27
SMILES	TIM10 inh	SKKanGAS inh	NALP3 yeast inh	tim23-1 inh	PfHsp90 set2	tim10-1 inh	tim10-1 confirm
COc1ccc(CCNC(=O)CN(c2ccc(OC)c(OC)c2)S(=O)(=O)c2ccccc2)cc1OC	9	-1	0	-3	8	-17	nt
Cc1nn(Cc2ccc(Cl)cc2)c(C)c1NC(=O)c1ccc([N+](=O)[O-])cc1	16	-1	11	40	-33	53*	41*
CO/N=C/CC(=O)c1cnc(-c2ccc(Cl)cc2)s1	4	6	24	28	10	41*	24
COc1cccc(Cn2cc(-c3cccc(C(F)(F)F)c3)nn2)c1	-1	7	8	-10	-20	42*	23
COC(=O)CCN(c1ccccc1)S(=O)(=O)c1cc(-c2cc(C)no2)ccc1OC	-4	-13	-3	32	7	29	nt
O=C(Nc1ccc(Cl)cn1)C1CCN(c2ncnc3c2nc2n3CCCCC2)CC1	24	1	20	26	-8	50*	19
O=C(Oc1c(CN2CCOCC2)cc(Cl)c2cccnc12)c1ccccc1	36	12	28	42	6	51*	20
CCOc1cccc2sc(N(CCN(CC)CC)C(=O)c3ccc(S(=O)(=O)N4CCCCC4)cc3)nc12	-11	-1	9	2	15	48*	22
COCCC(=O)N1CCC(n2nccc2NC(=O)c2ccccc2C)CC1	-7	-2	10	-11	9	0	nt
CS(=O)(=O)c1ccc(C(=O)NNC(=O)c2ccccc2-n2cccc2)cc1	2	nt	1	6	nt	4	nt
O=C(Nc1ccc(NC(=O)c2cccs2)cc1)c1ccc(Br)o1	6	4	12	42	nt	-20	nt
COc1ccccc1C/C(N)=N/OC(=O)COc1ccccc1C	39	7	5	34	-19	41*	40*
CCc1ccc(-n2cc(-c3ccc([N+](=O)[O-])cc3)[nH]c2=S)cc1	31	4	15	35	3	33	nt
COc1cccc(-c2nn(-c3ccccc3)cc2CN(C)C(C)c2ccncn2)c1 (centres undefined)	16	-2	-17	33	8	44*	22
CCCc1[nH][nH]c(=O)c1C(c1ccc(Cl)cc1)C(C#N)C#N (centres undefined)	36	-2	31	42	0	46*	24
COc1cc(Cl)c(C)cc1NC(=O)CSc1ccc(NC(C)=O)cc1	9	-1	19	29	2	42*	29
Cc1nc(Nc2nc(-c3ccccc3)cc(=O)[nH]2)nc2ccccc12	30	82*	37	10	-4	43*	8
C(=N\N(Cc1ccccc1)c1ccccc1)/c1ccco1	19	15	-8	26	0	35	nt
C=CCNC(=O)C(C)N1c2cccc3cccc(c23)S1(=O)=O (centres undefined)	6	-3	11	3	-21	-6	nt
CCCCCC(=O)Nc1nc(C)c(-c2csc(Nc3ccc(Cl)cc3)n2)s1	28	17	12	21	4	41*	26
COc1cnc(-c2ccccn2)nc1Sc1ccc(F)cc1	20	56*	31	41	2	41*	34*
CCOC(=O)C1=C(C)N=c2s/c(=C\c3cccc(OCC(=O)O)c3)c(=O)n2C1c1ccccc1OC (centres undefined)	17	10	21	15	-34	15	nt

Assay outcomes deposited in PubChem BioAssay by several laboratories.
